{"source": "the OligoGym collection"}
{"molecular_target": "TUBAL3", "experiment": "pooled miR-30 sensor sort-seq; sequence = guide strand", "conditions": "shRNA"}
{"sequence": "TAGACCGAGAACTCCAGCTTAG", "sensor-assay potency score (higher = more potent)": -0.779}
{"sequence": "TTTGTCAGCAGAGACGATGGGG", "sensor-assay potency score (higher = more potent)": 0.442}
{"sequence": "TTCAATTAGGTCTACATTCAAG", "sensor-assay potency score (higher = more potent)": -1.3}
{"sequence": "TAAGGTACCAGGTTGGTCTGGA", "sensor-assay potency score (higher = more potent)": 0.512}
{"sequence": "TTCATTGTTGGTACTGACCCAC", "sensor-assay potency score (higher = more potent)": 0.0791}
{"sequence": "ATTGTTGGCAGCATCCTCCTTT", "sensor-assay potency score (higher = more potent)": 0.0651}
{"sequence": "TAGTGTGGAACCTAGAGTCTTG", "sensor-assay potency score (higher = more potent)": -0.173}
{"sequence": "TTAAGAGAGACGTAAACCCTGA", "sensor-assay potency score (higher = more potent)": -0.309}
{"sequence": "TGCATTTTCCAGCTGATCCTGT", "sensor-assay potency score (higher = more potent)": -0.383}
{"molecular_target": "TUBB2B", "experiment": "pooled miR-30 sensor sort-seq; sequence = guide strand", "conditions": "shRNA"}
{"sequence": "AACACGAAATTGTCTGGTCTGA", "sensor-assay potency score (higher = more potent)": -0.953}
{"sequence": "TAAACATTGATTCTCTCCAGCT", "sensor-assay potency score (higher = more potent)": -0.472}
{"sequence": "TTCCACCAGCTGGTGGACCGAG", "sensor-assay potency score (higher = more potent)": -1.21}
{"sequence": "TAACCGAATCCATCGTGCCTGG", "sensor-assay potency score (higher = more potent)": -0.853}
{"sequence": "TTCATTGTAGTAAACATTGATT", "sensor-assay potency score (higher = more potent)": -0.873}
{"sequence": "TCGTTGTCAATGCAGTAGGTTT", "sensor-assay potency score (higher = more potent)": -1.57}
{"sequence": "ATGCTCATCACTGATGACCTCC", "sensor-assay potency score (higher = more potent)": -0.227}
{"sequence": "GTAAACATTGATTCTCTCCAGC", "sensor-assay potency score (higher = more potent)": -1.79}
{"sequence": "AACATTGATTCTCTCCAGCTGC", "sensor-assay potency score (higher = more potent)": -0.381}
{"sequence": "TCCATGGTAACTGCCAGTGGGG", "sensor-assay potency score (higher = more potent)": -1.71}
{"sequence": "TAGTAAACATTGATTCTCTCCA", "sensor-assay potency score (higher = more potent)": 0.0212}
{"sequence": "ATGCAGTAGGTTTCATCTGTGT", "sensor-assay potency score (higher = more potent)": -0.689}
